“And” between values parts separate entries of the source, which are not always exact repeats. Equal values may be shown once. The source made the active and inactive calls. Rule as the data show it, unless noted: active = inhibition above about 80%; inactive = the rest.
Assays:
[1] = tested on: F380Y; test: modulators of BK channel variants, profiling panel, selectivity assay, cell-based, U2OS BacMam, thallium flux, beta subunits (AID 1259406;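 active = thallium flux through the channel raised or lowered by more than 3 SD from vehicle-only wells, actives on both sides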;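 also: initial slope of Thallos dye fluorescence rise after thallium is added; log ratio against the mean of 0.3% DMSO vehicle wells on the same plate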); settings: at 30 µM
[2] = tested on: F380Y/beta2Delta; test: as above; settings: at 30 µM
[3] = molecular target: Calcium-activated potassium channel subunit alpha-1 (Homo sapiens) + Leucine-rich repeat-containing protein 26 (Homo sapiens) (UniProt Q12791+Q2I0M4); test: as above; settings: F380Y/Slo1WT/gamma1, at 30 µM
[4] = tested on: R275C; test: as above; settings: at 30 µM
[5] = tested on: R275C/beta1; test: as above; settings: at 30 µM
[6] = tested on: R275C/beta2Delta; test: as above; settings: at 30 µM
[7] = UWB1.289 ovarian carcinoma cell growth inhibition, synergistic combos for chromothripsis tumors, BGB or cisplatin combos (AID 1671456); settings: UWB1.289 ovarian carcinoma cells, stronger effect = higher value;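 also: cells exposed to compound for four days; 0% = vehicle DMSO and 100% = killing by high DMSO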
[8] = LFS_MB_2R medulloblastoma cell growth inhibition, synergistic combos for chromothripsis tumors, cisplatin combos (AID 1671457); settings: LFS_MB_2R medulloblastoma cells, stronger effect = higher value;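 also: cells exposed to compound for four days before readout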
[9] = MDA-MB-436 breast carcinoma cell growth inhibition, synergistic combos for chromothripsis tumors, BGB or cisplatin combos (AID 1671458; call rule not given here;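 also: cells exposed for 96 hours; 0% = vehicle DMSO and 100% = killing by high DMSO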); settings: MDA-MB-436 breast carcinoma growth inhibition, drug combinations, stronger effect = higher value
[10] = UWB1.289_BRCA1 ovarian cancer growth, cell-based, BGB or cisplatin combinations (AID 1671459); settings: UWB1.289 BRCA1 ovarian carcinoma, drug combinations, stronger effect = higher value
[11] = human astrocyte viability loss, single and combined drugs, cytotoxicity control for chromothriptic childhood tumor combination screen, cell-based, BGB or cisplatin IC20 combos (AID 1671460); settings: Human astrocytes, drug combinations, stronger effect = higher value;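 also: cells exposed to compounds for 96 hours before viability readout; 0% = vehicle and 100% = killing control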
[12] = growth inhibition of BT084 medulloblastoma cells, cell-based, ICGC_MB145, cisplatin and BGB IC40 combos (AID 1671461); settings: drug combinations, stronger effect = higher value;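 also: cells exposed to drugs for 96 hours; 0% = vehicle DMSO and 100% = high DMSO full killing control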
[13] = growth inhibition of RCMB18 medulloblastoma cells, cell-based, cisplatin and BGB IC40 combos (AID 1671462); settings: stronger effect = higher value;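 also: cells exposed to compound for four days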
[14] = growth inhibition of CRL1545 osteosarcoma cells, cell-based, cisplatin and BGB IC20 combos (AID 1671464); settings: stronger effect = higher value;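 also: cells exposed to compound for 96 hours before readout; 0% = vehicle DMSO and 100% = high DMSO killing control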
[15] = tested on: F380Y/beta1; test: modulators of BK channel variants, profiling panel, selectivity assay, cell-based, U2OS BacMam, thallium flux, beta subunits (AID 1259406); settings: at 30 µM;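 also: initial slope of Thallos dye fluorescence rise after thallium is added; log ratio against the mean of 0.3% DMSO vehicle wells on the same plate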
[16] = tested on: F380Y/beta4; test: as above; settings: at 30 µM
[17] = tested on: R275C/beta4; test: as above; settings: at 30 µM
[18] = tested on: R275C/Slo1WT/beta2; test: as above; settings: at 30 µM
[19] = measured here: inhibition with BGB combination, at 0.05 µM
[20] = measured here: inhibition with cisplatin combination, at 0.05 µM
[21] = measured here: combination with cisplatin, at 0.5 µM
[22] = measured here: combination with cisplatin, at 5 µM
[23] = measured here: BGB combination, at 0.5 µM
[24] = measured here: BGB combination, at 5 µM
[25] = measured here: cisplatin combination, at 0.5 µM
[26] = measured here: cisplatin combination, at 5 µM
[27] = BGB combination, concentration series, at 5 µM
[28] = cisplatin combination, concentration series, at 5 µM
[29] = measured here: combo with BGB IC20, at 0.5 µM
[30] = measured here: combo with cisplatin IC20, at 0.5 µM
[31] = cisplatin combination, at 0.5 µM
[32] = measured here: BGB IC40 combination 0.05 uM, at 0.05 µM
[33] = measured here: BGB IC40 combination, at 0.05 µM
[34] = measured here: with BGB IC20 combination, at 0.5 µM
[35] = measured here: with cisplatin IC20 combination, at 0.5 µM

Calcium-activated potassium channel subunit alpha-1 (Homo sapiens) + Leucine-rich repeat-containing protein 26 (Homo sapiens), sequence (Q2I0M4 whole entry, looked up, one chain of several): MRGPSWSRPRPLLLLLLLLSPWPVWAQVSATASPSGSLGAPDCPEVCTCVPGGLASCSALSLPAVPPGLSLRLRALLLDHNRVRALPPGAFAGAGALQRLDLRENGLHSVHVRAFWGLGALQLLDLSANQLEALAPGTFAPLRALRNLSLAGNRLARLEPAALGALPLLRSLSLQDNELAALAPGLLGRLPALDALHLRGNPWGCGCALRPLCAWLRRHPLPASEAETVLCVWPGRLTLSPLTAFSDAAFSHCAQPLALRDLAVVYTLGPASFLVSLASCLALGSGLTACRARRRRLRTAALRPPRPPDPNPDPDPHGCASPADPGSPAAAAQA

## CN1CCC(=C2c3ccccc3CCc3sccc32)CC1
[1]
  log fold change Tl+ flux: -0.0249 (inactive)
[2]
  log fold change Tl+ flux: -0.0147 (inactive)
[3]
  log fold change Tl+ flux: 0.0222 (inactive)
[4]
  log fold change Tl+ flux: -0.0315 (inactive)
[5]
  log fold change Tl+ flux: 0.0886 (inactive)
[6]
  log fold change Tl+ flux: 0.0371 (inactive)

## Nc1nc2c(ncn2CCC(CO)CO)c(=O)[nH]1
[7]; at 0.5 µM
  inhibition: -12.6% (inactive) and 3.48% (inactive)
[7]; [19]
  inhibition: -7.99% and -7.52%
[7]; [20]
  inhibition: -19.6% and -12.5%
[8]; at 0.5 µM
  inhibition: -3.59% (inactive) and -17% (inactive)
[8]; [21]
  inhibition: -6.24% and -17.7%
[8]; [22]
  inhibition: 9.1% and -63%
[9]; at 0.5 µM
  inhibition: -1.2% (inactive) and -23.3% (inactive)
[9]; [23]
  inhibition: 8.81% and -18.4%
[9]; [24]
  inhibition: 4.8% and -29%
[9]; [25]
  inhibition: -6.71% and -45.8%
[9]; [26]
  inhibition: 5.49% and -36%
[10]; [27]
  inhibition: -16.8% and -15.8%
[10]; at 0.5 µM
  inhibition: -10.2% (inactive) and 1.59% (inactive)
[10]; [28]
  inhibition: 4.16% and 10.4%
[11]; at 0.5 µM
  inhibition: 6.25% (inactive) and 7.18% (inactive)
[11]; [29]
  inhibition: 34.9% and 5.65%
[11]; [30]
  inhibition: -9.35% and -4.75%
[12]; at 0.5 µM
  inhibition: 8.52% (inactive) and -29.3% (inactive)
[12]; [31]
  inhibition: -11.9% and -14.8%
[12]; cisplatin combination, at 5 µM
  inhibition: -3.68% and -10.8%
[12]; [32]
  inhibition: 45.4% and 1.15%
[12]; single agent, at 5 µM
  inhibition: -12.8% and -18.7%
[13]; at 0.5 µM
  inhibition: 0.33% (inactive) and -16.2% (inactive)
[13]; cisplatin combo, at 5 µM
  inhibition: 3.43% and -89.1%
[13]; [33]
  inhibition: 3.48% and 8.53%
[13]; [21]
  inhibition: -3.27% and -9.97%
[13]; single agent, at 5 µM
  inhibition: -16.9% and 37.5%
[14]; at 0.5 µM
  inhibition: -5.94% (inactive) and 9.73% (inactive)
[14]; [34]
  inhibition: -31% and 11.5%
[14]; [35]
  inhibition: 6.57% and 6.77%
[14]; single agent, at 0.05 µM
  inhibition: -14.4% and -21.2%
[14]; single agent, at 5 µM
  inhibition: -30.6% and 1.59%
[1]
  log fold change Tl+ flux: 0.0173 (inactive)
[15]
  log fold change Tl+ flux: -0.0111 (inactive)
[2]
  log fold change Tl+ flux: -0.015 (inactive)
[16]
  log fold change Tl+ flux: -0.0159 (inactive)
[3]
  log fold change Tl+ flux: -0.013 (inactive)
[4]
  log fold change Tl+ flux: 0.00432 (inactive)
[5]
  log fold change Tl+ flux: 0.00335 (inactive)
[6]
  log fold change Tl+ flux: 0.0147 (inactive)
[17]
  log fold change Tl+ flux: -0.0144 (inactive)
[18]
  log fold change Tl+ flux: -0.0115 (inactive)

## Nc1nc(=S)c2[nH]cnc2[nH]1
[7]; at 0.5 µM
  inhibition: 63.1% (inactive)
[7]; [19]
  inhibition: -17.4%
[7]; [20]
  inhibition: -1.37%
[8]; at 0.5 µM
  inhibition: -15.5% (inactive)
[8]; [21]
  inhibition: -18.2%
[8]; [22]
  inhibition: -6.5%
[9]; at 0.5 µM
  inhibition: 15.1% (inactive)
[9]; [23]
  inhibition: 4.09%
[9]; [24]
  inhibition: 52.8%
[9]; [25]
  inhibition: 11.9%
[9]; [26]
  inhibition: 66.7%
[10]; [27]
  inhibition: 113%
[10]; at 0.5 µM
  inhibition: 63.6% (inactive)
[10]; [28]
  inhibition: 110%
[11]; at 0.5 µM
  inhibition: 4.77% (inactive)
[11]; [29]
  inhibition: -3.14%
[11]; [30]
  inhibition: 8.25%
[12]; at 0.5 µM
  inhibition: -17.7% (inactive)
[12]; [31]
  inhibition: -11.9%
[12]; cisplatin combination, at 5 µM
  inhibition: 0.406%
[12]; [32]
  inhibition: 0.063%
[12]; single agent, at 5 µM
  inhibition: 26.6%
[13]; at 0.5 µM
  inhibition: -16.7% (inactive)
[13]; cisplatin combo, at 5 µM
  inhibition: -5.08%
[13]; [33]
  inhibition: -23.1%
[13]; [21]
  inhibition: 12.6%
[13]; single agent, at 5 µM
  inhibition: -10.3%
[14]; at 0.5 µM
  inhibition: -1.16% (inactive)
[14]; [34]
  inhibition: -1.16%
[14]; [35]
  inhibition: -1.16%
[14]; single agent, at 0.05 µM
  inhibition: -14.2%
[14]; single agent, at 5 µM
  inhibition: 77.7%

From PubChem BioAssay
